Reference: PubChem BioAssay (NCI)
This is part of a sample that, as a whole, favours compounds with a hit. Of some 83,000 tested, about 20% had one in any assay.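 Compound tested at a single concentration for 48 hours in 96-well plates; a percent growth value below 10 was scored as active.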 Values without a mark were called inactive. Calls of active or inactive are those of the source.

Tests used:
Assay in all cases: NCI-60 one-dose screen, 48 h (100 = growth as untreated, 0 = no growth, -100 = all killed)
Conditions in all cases: 10 µM unless noted
DU-145 prostate = test system: DU-145 prostate
K-562 leukemia = test system: K-562 leukemia
MALME-3M melanoma = test system: MALME-3M melanoma
MDA-MB-231 breast = test system: MDA-MB-231 breast
RXF 393 renal = test system: RXF 393 renal
SF-268 CNS = test system: SF-268 CNS
SF-295 CNS = test system: SF-295 CNS
SF-539 CNS = test system: SF-539 CNS
UACC-257 melanoma = test system: UACC-257 melanoma
M14 melanoma = test system: M14 melanoma

Row | Compound | growth (DU-145 prostate) | growth (K-562 leukemia) | growth (MALME-3M melanoma) | growth (MDA-MB-231 breast) | growth (RXF 393 renal) | growth (SF-268 CNS) | growth (SF-295 CNS) | growth (SF-539 CNS) | growth (UACC-257 melanoma) | growth (M14 melanoma)
1 | O=CN1N=C(c2ccc3c(c2)OCO3)CC1c1cccc(Nc2ccnc3cc(C(F)(F)F)ccc23)c1 (stereo not given) | 86.4% | 37% | 101% | 78.2% | 86.4% | 65.4% | 83.1% | 90.5% | 86.8% | 78.6%
2 | COc1cc(F)c(-c2nc3c(C)cccc3n2Cc2c(F)cccc2F)c(F)c1 | 108% | 76.2% | 79.5% | 89.2% | 97.8% | 84.3% | 79.9% | 101% | 76.2% | 86.3%
3 | COc1ccc2nc(-c3ccc(Cl)cc3)cc(-c3nnc(SCC(=O)Nc4ccc(/C(C)=N\O)cc4)o3)c2c1 | 25.9% | 15.9% | 15.1% | 39.7% | 39.7% | 33.1% | 43% | 68.4% | 44.4% | 30.3%
4 | CCN(CC)c1ccc2c(c1)Oc1nc(N)c(C#N)c(N)c1C2Sc1ccc(OC)cc1 (stereo not given) | -0.338% (active) | 13.5% | 1.4% (active) | -0.581% (active) | -0.0562% (active) | 16.5% | 29.1% | -34.6% (active) | 92.1% | -16.2% (active)
5 | N#Cc1c(-c2ccc(Cl)cc2)cc(-c2cc3ccccc3o2)nc1SCC(=O)c1ccc(Cl)cc1 | 121% | 118% | 90.6% | 95.5% | 116% | 99.3% | 90.1% | 112% | 112% | 96.9%
6 | Cc1cccc(C)c1NCc1nnc(-c2ccco2)o1 | 99.9% | 100% | 85.2% | 79.7% | 102% | 93.5% | 92.4% | 97.7% | 98.7% | 99%
7 | Cc1cc(C)nc(NS(=O)(=O)c2ccc(Nc3ccc4c5c(n(CCCN(C)C)c(=O)c4c3)-c3ccccc3C5=O)cc2)n1 | 69% | 74.7% | 102% | 108% | 115% | 77.9% | 83.3% | 96.3% | 108% | 89.8%
8 | NS(=O)(=O)c1ccc(N2Cc3cc(Cl)ccc3OC3=C2C(=O)N(CC2CCCCC2)C3=O)cc1 | -94% (active) | -38% (active) | -77% (active) | -74.5% (active) | -89.7% (active) | -83.9% (active) | -19.3% (active) | -99.4% (active) | -79% (active) | -67.7% (active)
9 | Cc1ccc(CS/C(=C\c2ccc([N+](=O)[O-])cc2)C(=O)c2ccc(F)cc2)cc1 | 91.2% | -0.821% (active) | 83.7% | 60.5% | 100% | 74.6% | 79.2% | 98.1% | 93.3% | 40.8%
10 | O=C(/C(=C/c1ccc([N+](=O)[O-])cc1)SCc1ccc(Cl)cc1)c1ccc(F)cc1 | 86.3% | 1.3% (active) | 85.7% | 56.3% | 92% | 76.1% | 84.9% | 88.6% | 92.5% | 47.3%
11 | CCCn1c(N)c(C(N)=O)sc1=S | 117% | 119% | 105% | 99.8% | 125% | 97.2% | 115% | 109% | 109% | 103%
12 | N#Cc1ccc(Oc2ccc3ccc(=O)oc3c2)cc1 | 107% | 79% | 126% | 98.5% | 81.8% | 105% | 112% | 101% | 114% | 92%
13 | COc1cc(C(C)c2ccc3c(ccn3C)c2)cc(OC)c1OC (stereo not given) | -15.3% (active) | 6.54% (active) | 68% | 28.1% | 53.1% | 31.4% | 15.5% | -6.4% (active) | 61% | 11.3%
14 | Cc1nnc(/N=C2\NC(=O)/C(=C/c3ccsc3)S2)s1 | 98.7% | 97.4% | 80.8% | 108% | 99.8% | 85.1% | 85.9% | 99.7% | 108% | 92%
15 | CNS(=O)(=O)c1cccc(-c2ccc3c4c(n(C)c(=O)c3c2)-c2ccccc2C4=O)c1 | 20.7% | 41.3% | 55% | 87.1% | 96.5% | 58.6% | 24.1% | 53.8% | 96.3% | 60.1%
16 | COc1ccc(Cc2nc(C#N)c(N3CCN(c4ccc(F)cc4)CC3)o2)cc1 | 100% | 75.3% | 104% | 98.4% | 76% | 90.5% | 95.5% | 98.2% | 112% | 90%
17 | Cc1nc2sc(C(=O)Nc3ccccc3Cl)c(N)c2cc1C(C)O (stereo not given) | 96.6% | 22.5% | 88.6% | 80.9% | 92.8% | 86.7% | 84.3% | 85.1% | 86.5% | 58.9%
18 | Cc1ccc(C(=O)/C(=C/c2ccc([N+](=O)[O-])cc2)S(=O)Cc2ccccc2)cc1 (stereo not given) | 4.09% (active) | 4.71% (active) | -13.8% (active) | -2.07% (active) | -81.6% (active) | 35.8% | 82.3% | -43.5% (active) | 65.9% | -26.1% (active)
19 | CNc1cccc2c1C(=O)c1cccc(N)c1C2=O | 40.1% | 26.2% | 87.4% | 85.9% | 60.9% | 56.1% | 88.5% | 85.7% | 80.5% | 11.3%
20 | O=c1[nH]c2ccccc2cc1-c1nc2ccc(Cl)cc2[nH]1 | 38.2% | 13.7% | 61.7% | 44.9% | 63% | 50.7% | -7.79% (active) | 49% | 91.5% | 40.8%
21 | CC(C)(C#N)c1cc(F)cc(C(=O)Nc2cc(Nc3ncccc3-c3ncnc4nc[nH]c34)ccc2F)c1 | 56.1% | 5.97% (active) | -28.4% (active) | 22.4% | 34.1% | 60.6% | 46.1% | 20.8% | 23.7% | 5.28% (active)
22 | O=C(/C(=C/c1ccc([N+](=O)[O-])cc1)SCc1ccccc1)c1ccc(Cl)cc1 | 79.3% | 5.41% (active) | 85.3% | 54.8% | 67.3% | 86.5% | 90.3% | 94.3% | 90.2% | 67.3%
23 | NC[C@@H]1CCN(c2cc3c(cc2F)c(=O)n(N)c(=O)n3Cc2ccc(-c3ccccc3)cc2)C1 | 102% | -44% (active) | 121% | 89.7% | 74.7% | 83.1% | 96.5% | 90% | 112% | 68.8%
24 | COc1ccc(Sc2[nH]c(C(C)=O)c3ccccc23)cc1 | 89.4% | 11.9% | 74% | 83.3% | 69.1% | 73.2% | 93.4% | 72.2% | 84.1% | 62.3%
25 | O=C(O)c1cn(C2CC2)c2cc(N3CCN(Cc4nnc(Nc5ccccc5)o4)CC3)c(F)cc2c1=O | 103% | 84.4% | 89.1% | 109% | 118% | 90.2% | 102% | 99.4% | 106% | 95.7%
26 | COc1ccc(/C=C(/C(=O)N2CCN(Cc3ccccc3)CC2)c2cc(OC)c(OC)c(OC)c2)cc1O | 82.3% | 23.1% | 65.8% | 76.9% | 62.3% | 72.6% | 82.8% | 55.7% | 54.7% | 38%
